# Experimental data reported in the supplement of paper PMC6555819.
# Experiments:
# Assay in all cases: PBM binding z-score (relative to random genomic background probes); higher = stronger binding; sequences stand for … in GC…GCGATTGACAGCGTAGAATGAAGG
# [1] = tested on: FXR:RXRa (NR concentration 270 nM, RXRa partner concentration 90 nM)
# Outline: (§1)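 Antibodies against each partner of ligand-free nuclear receptor dimers (one per run) detected binding on custom Agilent 4×180K protein-binding microarrays after 1 h incubation. The double-stranded probes had 34-nt variable regions carrying direct-repeat seeds, single-nucleotide variants, half-site ablations and random human genomic background sequences. Binding z-scores, from regression-normalized fluorescence, use the random background probes as reference.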
# [2] = tested on: LXRa:RXRa (NR concentration 270 nM, RXRa partner concentration 90 nM)
# Outline: as §1
# [3] = tested on: LXRa homodimer (NR concentration 270 nM)
# Outline: as §1
# [4] = tested on: LXRb:RXRa (NR concentration 270 nM, RXRa partner concentration 90 nM)
# Outline: as §1
# [5] = tested on: LXRb homodimer (NR concentration 270 nM)
# Outline: as §1
# [6] = tested on: PPARa:RXRa (NR concentration 270 nM, RXRa partner concentration 90 nM)
# Outline: as §1
# [7] = tested on: PPARg:RXRa (NR concentration 180 nM, RXRa partner concentration 90 nM)
# Outline: as §1
# [8] = tested on: PPARg:RXRa 270nM:90nM, anti-RXR (NR concentration 270 nM, RXRa partner concentration 90 nM)
# Outline: as §1
# [9] = tested on: PPARg:RXRa 30nM:10nM, anti-RXR (NR concentration 30 nM, RXRa partner concentration 10 nM)
# Outline: as §1
# [10] = tested on: PPARg:RXRa 90nM:30nM, anti-RXR (NR concentration 90 nM, RXRa partner concentration 30 nM)
# Outline: as §1
# [11] = tested on: PPARg:RXRa DBDmut IVT, anti-RXR (DBD mutation: RXRa K156A/R161A, NR concentration 270 nM, RXRa partner concentration 90 nM)
# Outline: as §1
# [12] = tested on: PPARg:RXRa IVT, anti-PPARg (NR concentration 270 nM, RXRa partner concentration 90 nM)
# Outline: as §1
# [13] = tested on: PPARg DBDmut:RXRa IVT, anti-PPARg (DBD mutation: PPARg1 K132A/R137A, NR concentration 270 nM, RXRa partner concentration 90 nM)
# Outline: as §1
# [14] = tested on: PPARg DBDmut IVT, anti-PPARg (DBD mutation: PPARg1 K132A/R137A, NR concentration 270 nM)
# Outline: as §1
# [15] = tested on: PPARg homodimer (NR concentration 180 nM)
# Outline: as §1
# [16] = tested on: PXR:RXRa (NR concentration 270 nM, RXRa partner concentration 90 nM)
# Outline: as §1
# [17] = tested on: PXR homodimer (NR concentration 270 nM)
# Outline: as §1
# [18] = tested on: RARa:RXR (NR concentration 270 nM, RXRa partner concentration 90 nM)
# Outline: as §1
# [19] = tested on: RARa homodimer (NR concentration 270 nM)
# Outline: as §1
# [20] = tested on: RARb:RXRa (NR concentration 270 nM, RXRa partner concentration 90 nM)
# Outline: as §1
Sequence,PBM binding z-score [1],PBM binding z-score [2],PBM binding z-score [3],PBM binding z-score [4],PBM binding z-score [5],PBM binding z-score [6],PBM binding z-score [7],PBM binding z-score [8],PBM binding z-score [9],PBM binding z-score [10],PBM binding z-score [11],PBM binding z-score [12],PBM binding z-score [13],PBM binding z-score [14],PBM binding z-score [15],PBM binding z-score [16],PBM binding z-score [17],PBM binding z-score [18],PBM binding z-score [19],PBM binding z-score [20]
CGTACTGGGCCACGAAAGGTCATTGATTCAGTGA,4.13,4.99,5.16,4.46,0.336,4.75,4.87,4.93,2.22,4.16,5.64,5.82,1.54,0.503,4.05,5.71,2.11,5.78,1.22,4.17
ATCGCAAGGTCGAGGTGAGTATAGAGAAAGGGAA,1.56,0.947,-0.582,0.995,-0.275,2.5,1.05,0.957,0.1,0.379,-0.0497,1.28,0.589,-0.0017,-0.0351,1.04,-0.378,1.52,-0.173,2.75
CTCGAAAGGTCGGTTGAGGTGAGTATACGGATAA,2.05,1.7,-0.0944,1.35,-0.0787,2.63,0.61,1.18,-0.156,0.663,-0.0424,0.699,0.597,-0.651,0.927,3.19,-0.354,3.13,0.103,2.98
CGAACTAGGTCATTGACAGGGCAGTGAATAGTAA,4.4,3.17,0.428,1.99,-0.104,4.74,7.4,6.18,3.75,5.96,8.27,7.87,2.56,1.37,2.24,1.69,0.134,2.69,0.301,3.72
GATACAGGGTCAGCTAGAGGCCAGACTATGGAAA,4.52,2.92,-0.325,2.4,0.0441,4.49,4.01,3.55,1.29,2.19,1.46,2.29,-0.0728,0.0438,1.82,2.88,0.12,4.3,0.752,3.97
TGTCAAATTTCAAAGGTAACGTAAGTATCCACAC,0.556,0.784,-0.0184,0.869,0.492,0.954,0.712,1.41,1.62,1.41,-0.296,1.37,1,1.11,0.532,0.473,0.33,0.98,0.848,1.04
TCTGCTAGGTCAGTTGGTCAGCTAACGAGCTGCC,0.844,0.445,-0.44,0.299,0.673,1.29,0.575,1.83,1.27,1.66,2.77,3.08,-0.303,0.752,0.0124,0.0781,-0.754,0.864,-0.941,3.35
